Reference: the supplement of paper PMC6089552
Screen size: about 3,200 compounds; about 300 (9.4%) showed activity. The entries come from a sample that favours actives as a whole.

System: A673/TR/shEF
Experiment: cell viability (LOESS-normalised, relative to median of negative controls) (log2 ratio); higher = more viable cells (less compound effect), active = hit call of the paper (over 3 MAD below the median)
Settings: treatment time: 72 h
How it was run: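 A673/TR/shEF Ewing sarcoma cells (1,500 per well, 384-well plates) were grown with or without doxycycline to induce EWS-FLI1 shRNA knockdown, starting 24 h before compounds. Library compounds at two or more concentrations, with DMSO controls, were added for three days. Cell viability was read by CellTiter-Glo luminescence on an Envision reader, then LOESS-corrected per plate, divided by the median of negative controls and log2-transformed. Hits were wells at least three median absolute deviations from the median of all screened wells.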

[1] = 0.25 µM, library screen: screen2, EWS-FLI1 expression: high (no doxycycline)
[2] = 0.25 µM, library screen: screen2, EWS-FLI1 expression: low (doxycycline-induced shRNA knockdown)
[3] = 2.5 µM, library screen: screen2, EWS-FLI1 expression: high (no doxycycline)
[4] = 2.5 µM, library screen: screen2, EWS-FLI1 expression: low (doxycycline-induced shRNA knockdown)
[5] = 0.25 µM, library screen: screen1, EWS-FLI1 expression: high (no doxycycline)
[6] = 0.25 µM, library screen: screen1, EWS-FLI1 expression: low (doxycycline-induced shRNA knockdown)
[7] = 2.5 µM, library screen: screen1, EWS-FLI1 expression: high (no doxycycline)
[8] = 2.5 µM, library screen: screen1, EWS-FLI1 expression: low (doxycycline-induced shRNA knockdown)
[9] = 0.103 µM, library screen: screen3, EWS-FLI1 expression: high (no doxycycline)
[10] = 0.103 µM, library screen: screen3, EWS-FLI1 expression: low (doxycycline-induced shRNA knockdown)
[11] = 0.308 µM, library screen: screen3, EWS-FLI1 expression: high (no doxycycline)
[12] = 0.308 µM, library screen: screen3, EWS-FLI1 expression: low (doxycycline-induced shRNA knockdown)
[13] = 0.926 µM, library screen: screen3, EWS-FLI1 expression: high (no doxycycline)
[14] = 0.926 µM, library screen: screen3, EWS-FLI1 expression: low (doxycycline-induced shRNA knockdown)
[15] = 2.8 µM, library screen: screen3, EWS-FLI1 expression: high (no doxycycline)
[16] = 2.8 µM, library screen: screen3, EWS-FLI1 expression: low (doxycycline-induced shRNA knockdown)
[17] = 8.3 µM, library screen: screen3, EWS-FLI1 expression: high (no doxycycline)
[18] = 8.3 µM, library screen: screen3, EWS-FLI1 expression: low (doxycycline-induced shRNA knockdown)
[19] = 25 µM, library screen: screen3, EWS-FLI1 expression: high (no doxycycline)
[20] = 25 µM, library screen: screen3, EWS-FLI1 expression: low (doxycycline-induced shRNA knockdown)

Measured: cell viability (log2)

CCCCCCCCCCCCCCC[C@@H](O)[C@H](CO)NC(C)=O
inactive: [1] 0.176 | [2] 0.139 | [3] 0.0603 | [4] 0.124

NC(=S)c1ccc[n+]([C@@H]2O[C@H](COP(=O)(O)OP(=O)(O)OC[C@H]3O[C@@H](n4cnc5c(N)ncnc54)[C@H](OP(=O)(O)O)[C@@H]3O)[C@@H](O)[C@H]2[O-])c1
inactive: [1] 0.209 | [2] 0.145 | [3] 0.254 | [4] 0.143

Clc1ccc(CN2CCN(Cc3c[nH]c4ccccc34)CC2)cc1
inactive: [5] 0.142 | [6] 0.175 | [7] 0.152 | [8] 0.116

COc1ccc2c(c1)OCC(=Cc1ccc(OC)c(O)c1)C2=O
inactive: [5] 0.111 | [6] 0.0739 | [7] 0.125 | [8] 0.0254

CCOC(=O)C1=C(C)NC2=C(C(=O)CC(C)(C)C2)C1c1coc2ccccc2c1=O (stereo unspecified)
inactive: [5] 0.113 | [6] 0.123 | [7] 0.0647 | [8] 0.0912

COc1ccc(CNS(=O)(=O)c2ccc(NC(C)=O)cc2)cc1
inactive: [5] 0.136 | [6] 0.114 | [7] 0.073 | [8] 0.0317

CC(=O)O[C@@H]1CC2C(C)(C)CCC[C@]2(C)C2CC[C@]3(C)C(=CC(=O)O[C@H]3c3ccoc3)[C@@]21C (stereo partly specified)
inactive: [5] 0.0969 | [6] 0.0706 | [7] 0.0583 | [8] 0.123

CC1=C(C(=O)OC2CCCC2)C(c2coc3ccccc3c2=O)C2=C(CCCC2=O)N1 (stereo unspecified)
inactive: [5] 0.0306 | [6] 0.112 | [7] 0.0744 | [8] 0.0338

Cc1cc(=O)c2c(o1)-c1c(cc(O)c(O)c1C(=O)O)OC2
inactive: [5] 0.0145 | [6] 0.0255 | [7] 0.0451 | [8] 0.0692

N[C@H](CO)C(=O)O
inactive: [1] 0.128 | [2] 0.103 | [3] 0.162 | [4] 0.112

N[C@@H](CC(=O)O)C(=O)O
inactive: [2] 0.087 | [3] 0.0127 | [4] 0.00419
active: [1] -0.146

N[C@@H](CCC(=O)O)C(=O)O
inactive: [1] 0.193 | [2] 0.073 | [3] 0.108 | [4] 0.15

CNc1ccccc1C(=O)N1CCc2c([nH]c3ccccc23)C1=O
inactive: [5] 0.0191 | [6] -0.0744 | [7] 0.0945 | [8] 0.0188

COC1[C@H](O)[C@@H](O)C(O)[C@H](O)[C@H]1O (stereo partly specified)
inactive: [5] 0.0827 | [6] 0.0562 | [7] 0.177 | [8] 0.115

CC(=O)O[C@H]1CC[C@]2(C)[C@H]3C(=O)C=C4[C@@H]5C[C@@](C)(C(=O)O)CC[C@]5(C)CC[C@@]4(C)[C@]3(C)CC[C@H]2C1(C)C
inactive: [5] 0.0602 | [6] 0.011 | [7] 0.129 | [8] 0.0507

CO[C@@H](C(=O)N1Cc2[nH]nc(NC(=O)c3ccc(N4CCN(C)CC4)cc3)c2C1)c1ccccc1
inactive: [10] 0.0472 | [12] -0.0579
active: [9] -0.25 | [11] -0.418 | [13] -0.596 | [14] -0.134 | [15] -0.679 | [16] -0.355 | [17] -0.794 | [18] -0.46 | [19] -1.13 | [20] -1.21

O=C(Nc1cccc(C(=O)Nc2ccc(S(=O)(=O)O)c3cc(S(=O)(=O)O)cc(S(=O)(=O)O)c23)c1)Nc1cccc(C(=O)Nc2ccc(S(=O)(=O)O)c3cc(S(=O)(=O)O)cc(S(=O)(=O)O)c23)c1
inactive: [1] 0.11 | [2] 0.117 | [3] 0.167 | [4] 0.0855

O=C(Nc1cc(C(=O)Nc2ccc(S(=O)(=O)O)c(S(=O)(=O)O)c2)cc(C(=O)Nc2ccc(S(=O)(=O)O)c(S(=O)(=O)O)c2)c1)Nc1cc(C(=O)Nc2ccc(S(=O)(=O)O)c(S(=O)(=O)O)c2)cc(C(=O)Nc2ccc(S(=O)(=O)O)c(S(=O)(=O)O)c2)c1
inactive: [1] 0.215 | [2] 0.101 | [3] 0.0469 | [4] 0.125

Cc1ccc(C(=O)Nc2ccc(S(=O)(=O)O)c3cc(S(=O)(=O)O)cc(S(=O)(=O)O)c23)cc1NC(=O)c1cccc(NC(=O)Nc2cccc(C(=O)Nc3cc(C(=O)Nc4ccc(S(=O)(=O)O)c5cc(S(=O)(=O)O)cc(S(=O)(=O)O)c45)ccc3C)c2)c1
active: [1] -2.98 | [2] -2.91 | [3] -3.46 | [4] -3.2
inactive: [5] 0.152 | [6] 0.0138 | [7] 0.0749 | [8] 0.0704

OCCN(C(=S)Nc1ccc2nccnc2c1)c1ccccc1
inactive: [5] 0.0686 | [6] 0.0667 | [7] 0.0818 | [8] 0.102

CC12CCC3c4ccc(OC(=O)c5ccccc5)cc4CCC3C1CCC2=O (stereo unspecified)
inactive: [5] -0.000312 | [6] 0.0356 | [7] 0.0819 | [8] 0.000425

Cc1cc(OC(=O)c2c(C)cc(O)cc2O)cc(O)c1C(=O)O
inactive: [5] 0.0848 | [6] -0.00358 | [7] 0.0665 | [8] 0.0394

CCCCC1C(=O)N(c2ccccc2)N(c2ccccc2)C1=O
inactive: [9] 0.0537 | [10] 0.0214 | [5] 0.128 | [6] 0.109 | [1] 0.0899 | [2] 0.0435 | [11] 0.172 | [12] 0.159 | [13] 0.0763 | [14] 0.0956 | [7] 0.118 | [8] 0.1 | [3] 0.084 | [4] 0.0326 | [15] 0.137 | [16] 0.112 | [17] 0.169 | [18] 0.123 | [19] 0.117 | [20] 0.141

CCCCC1C(=O)N(c2ccccc2)N(c2ccc(O)cc2)C1=O (stereo unspecified)
inactive: [5] 0.139 | [6] 0.0945 | [8] 0.2
active: [7] -0.129

O=C1C(CC[S+]([O-])c2ccccc2)C(=O)N(c2ccccc2)N1c1ccccc1 (stereo unspecified)
inactive: [5] 0.123 | [6] 0.158 | [7] 0.184 | [8] 0.139

COc1cccc(CN2CCN(Cc3c[nH]c4ccccc34)CC2)c1
inactive: [5] 0.11 | [6] 0.105 | [7] 0.138 | [8] 0.0572

NCC(O)c1ccc(O)c(O)c1 (stereo unspecified)
inactive: [2] 0.0558 | [3] 0.0351 | [4] -0.00208
active: [1] -0.177

CNC[C@H](O)c1ccc(O)c(O)c1
inactive: [9] 0.00528 | [10] 0.0495 | [5] 0.106 | [6] 0.0509 | [1] 0.169 | [2] 0.0474 | [11] 0.079 | [12] 0.091 | [13] 0.0631 | [14] 0.0893 | [7] 0.183 | [8] 0.209 | [3] 0.122 | [4] 0.099 | [15] 0.0488 | [16] 0.0524 | [17] -0.00361 | [18] 0.0638 | [19] 0.098 | [20] 0.00995

NC[C@H](O)c1ccc(O)c(O)c1
inactive: [5] 0.152 | [6] -0.0124 | [1] 0.069 | [2] 0.102 | [7] 0.127 | [8] 0.154 | [3] 0.0755 | [4] 0.101

CS(=O)(=O)CCCCN=C=S
inactive: [5] 0.17 | [6] 0.115 | [7] 0.227 | [8] 0.0923

NS(O)(O)Cc1noc2ccccc12
inactive: [1] 0.153 | [2] 0.0786 | [3] 0.183 | [4] 0.124

O=C(c1cc(-c2ccccc2)nc2ccccc12)N1CCN(c2ccccc2)CC1
inactive: [5] 0.112 | [6] 0.0402 | [7] 0.113 | [8] 0.188

CC1CN(C(=O)c2cc(-c3ccccc3)nc3ccccc23)CC(C)O1 (stereo unspecified)
inactive: [7] 0.0982 | [8] 0.0382
active: [5] -2.9 | [6] -2.55

O=C(c1cc(-c2ccccc2)nc2ccccc12)N1CCCC1
inactive: [5] 0.0657 | [6] 0.0915 | [7] 0.129 | [8] -0.0754

Cc1cccc(C)c1OCC(N)C(C)C (stereo unspecified)
inactive: [1] 0.0355 | [2] -0.033 | [3] 0.0196 | [4] 0.00962

COc1cccc2c1CCC1CC(=O)CC[C@]21C (stereo partly specified)
inactive: [5] 0.0982 | [6] 0.0827 | [7] 0.058 | [8] 0.11

OC[C@@H](O)[C@@H](O)C(O)[C@H](O)[C@@H](O)CO (stereo partly specified)
inactive: [5] 0.0348 | [6] 0.0046 | [7] 0.138 | [8] 0.018

CC(C)NCC(O)COc1cccc2ccccc12 (stereo unspecified)
inactive: [5] 0.149 | [6] 0.0263 | [1] 0.19 | [2] 0.128 | [7] 0.146 | [8] -0.0491 | [3] 0.0197 | [4] 0.0681

C=CCc1ccccc1OCC(O)CNC(C)C (stereo unspecified)
active: [1] -0.203
inactive: [5] 0.0845 | [6] 0.135 | [2] 0.0871 | [7] 0.0928 | [8] 0.0547 | [3] 0.0869 | [4] 0.156

CC(C)NC[C@H](O)COc1cccc2ccccc12
inactive: [1] 0.141 | [2] 0.0581 | [3] 0.131 | [4] 0.11
